In PubChem BioAssay (EPA / NIEHS) one finds outcome and AC50 data, which are given here for 6 compounds.

Assay [1] is described as follows: CCTE_Simmons_MITO_basal_resp_rate: CCTE's HepG2 Seahorse XF Respirometric Screening Assay at Basal Respiratory State, Simmons Lab (AID 2284001). The conditions noted are these: actives raise or lower the signal. Summed up: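 HepG2 respirometry; 7-pt titration 125 nM–100 uM final; kinetic OCR at 6 min intervals for 72 min; n=3 biological, technical singles; DMSO baseline, gain or loss fit; fenpyroximate (decrease) and 2,4-DNP (increase) controls.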

Assay [2] can be described thus: CCTE_Simmons_MITO_max_resp_rate: CCTE's HepG2 Seahorse XF Respirometric Screening Assay at Maximal Respiratory State [uncoupled], Simmons Lab (AID 2284002). The following applies: actives raise or lower the signal. The method, boiled down: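 Maximal (FCCP-uncoupled) respiration rate in HepG2, from Seahorse kinetic OCR over 72 min at 6 min cycles. Compounds at 125 nM–100 uM final, 7 points, three biological replicates; both directions fit relative to DMSO.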

The nature of assay [3]: CCTE_Simmons_MITO_inhib_resp_rate: CCTE's HepG2 Seahorse XF Respirometric Screening Assay at Inhibited Respiratory State [full ETC block], Simmons Lab (AID 2284006). The conditions noted are these: actives raise or lower the signal. Summed up: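 Compound injected onto HepG2 cells (125 nM–100 uM final, 7 points); FCCP then rotenone/antimycin A added. Oxygen consumption read every 6 min (3 min mix, 3 min measure) for 72 min. Inhibited-state OCR fitted against DMSO.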

Assay [4] can be described thus: CCTE_Simmons_MITO_viability: CellTiter-Glo Viability Assessment for CCTE's HepG2 Seahorse XF Respirometric Screening Assay [post-hoc], Simmons Lab (AID 2284007; active means hit-call score of the fitted dose curve at least 0.9, where 1 is the maximum;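 on AC50: cells exposed to chemical for 90 min before the ATP read; actives lower ATP signal relative to DMSO baseline meaning reduced viability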). Summed up:
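After the Seahorse oxygen-consumption sequence (basal, FCCP, rotenone/antimycin A; 72 min total), HepG2 viability was scored as ATP content by bioluminescence. Chemicals ran at seven concentrations up to 100 uM final for 90 min.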

A short description of assay [5]: CCTE_Shafer_MEA_acute_spike_number: CCTE's Neural Acute Assay for Total Number of Spikes, Shafer Lab (AID 2284008).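 On AC50: curve fitted for decrease in spike count so AC50 reflects inhibitors.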 Summed up: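 Total spike count from 40 min recordings before and during compound exposure (0.03-40 uM), given as per-well percent change. Cortical cultures from rat, DIV 13 or 15, 37 C; adaptive detection threshold 8x rms noise.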
Assay [6] in a line: CCTE_Shafer_MEA_acute_firing_rate_mean: CCTE's Neural Acute Assay for Mean Firing Rate, Shafer Lab (AID 2284009).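 Further: analyzed for loss of signal so actives lower firing rate relative to DMSO.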 Summed up:
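Percent change in well-mean firing rate was derived from extracellular spikes detected at 8x rms noise (300-5000 Hz band-pass) before and after a 40-min compound exposure. Cultures were primary rat cortical neurons, tested at 0.03-40 uM.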

A short description of assay [7]: CCTE_Harrill_HTTr_Viability_MCF7: CCTE's 6-hour Cell Viability Assessment for the High-Throughput Transcriptomics (HTTr) Platform, in MCF-7 cells cultured in DMEM + 10% fetal bovine serum, Harrill Lab (AID 2284010). The method, boiled down: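 Cells were dosed with chemicals in an eight-point dilution series, imaged 6 hours later for propidium iodide uptake, and the endpoint was analyzed by bidirectional fitting against DMSO as negative control.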

Assay [8] can be described thus: CCTE_Harrill_HTTr_CellCount_MCF7: CCTE's Cell Proliferation Assessment for the High-Throughput Transcriptomics (HTTr) Platform, Harrill Lab (AID 2284012; active means hit-call score of the fitted dose curve at least 0.9, where 1 is the maximum;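 further: cells exposed to compound for six hours; intended direction is loss of nuclei count meaning fewer cells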). The method, boiled down: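 Chemicals in eight-point dilution series are added to MCF-7 cells for six hours, nuclei are stained with Hoechst and imaged, and per-well nuclei counts are fitted in both directions relative to DMSO controls.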

Assay [9] in a line: CCTE_Shafer_MEA_acute_burst_number: CCTE's Neural Acute Assay for Single-Electrode Bursts, Shafer Lab (AID 2284013). The method, boiled down: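 Spontaneous network activity of primary rat cortical neurons was recorded extracellularly on microelectrode arrays at 37 C, with 40-min periods before and during exposure to 0.03-40 uM compound on DIV 13 or 15.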
Assay [10] in a line: CCTE_Shafer_MEA_acute_burst_duration_mean: CCTE's Neural Acute Assay for Mean Burst Duration, Shafer Lab (AID 2284014).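 Further: hits are decreases in mean burst duration relative to DMSO controls.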 Summed up: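 Read-out is the per-well percent change in mean burst duration (first to last spike within a single-electrode burst) between 40-min recordings before and after compound. Cultures were primary rat cortical neurons on MEAs, dosed at 0.03-40 uM on DIV 13 or 15.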

Assay [11] in a line: CCTE_Shafer_MEA_acute_per_burst_spike_number_mean: CCTE's Neural Acute Assay for Average Number of Spikes Per Burst, Shafer Lab (AID 2284015).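 Further: hits are decreases in mean spikes per burst versus baseline.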 The method, boiled down: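 We recorded spontaneous network firing of rat cortical neurons for 40 min before and 40 min during exposure to compound at 0.03-40 uM, at 37 C. Spikes were detected adaptively at 8x rms noise, and the change in average spikes per burst was fitted against DMSO.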

Assay [12] can be described thus: CCTE_Shafer_MEA_acute_interburst_interval_mean: CCTE's Neural Acute Assay for Mean Interburst Interval, Shafer Lab (AID 2284016).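 Further: percent change of mean interburst interval versus each well's own pre-dose baseline; curves fitted for decrease in interburst interval relative to DMSO.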 Summed up: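 MEA recording of spontaneous network bursting in primary rat cortical cultures; mean interburst interval was compared before and after a 40-min compound exposure (0.03-40 uM) and expressed as percent change, relative to DMSO.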

The nature of assay [13]: CCTE_Shafer_MEA_acute_burst_percentage_mean: CCTE's Neural Acute Assay for Percentage of Spikes in a Burst, Shafer Lab (AID 2284017).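 Further: curve fitted for loss of signal so potency reflects decreased burst percentage.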 Summed up: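 Compounds were tested at 0.03-40 uM on primary rat cortical neuron networks grown over microelectrodes, with at least three wells per compound. Spontaneous firing was recorded for 40 min before and 40 min after dosing, and the change in burst percentage was computed per well.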

Assay [14] in a line: CCTE_Shafer_MEA_acute_burst_percentage_std: CCTE's Neural Acute Assay for Standard Deviation of Burst Percentage, Shafer Lab (AID 2284018).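 Further: fitted in the negative direction so actives lower burst percentage SD.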 Summed up:
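Value is percent change from baseline in the across-electrode SD of spikes-in-bursts percentage, wells with >/= 10 active electrodes. Acute 40-min exposure to 0.03-40 uM on DIV 13 or 15 rat cortical cultures, recorded at 37 C after 40-min baseline.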

The nature of assay [15]: CCTE_Shafer_MEA_acute_per_network_burst_spike_number_mean: CCTE's Neural Acute Assay for Average Number of Spikes in a Network Burst, Shafer Lab (AID 2284019).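 On AC50: curve fitted for loss of signal so actives reduce spikes per network burst.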 Summed up: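 Read-out is mean spike count per network burst, taken as percent change between a 40-min pre-exposure and a 40-min post-exposure recording per well. Rat primary cortical neurons on MEAs at 37 C, DIV 13 or 15; compounds at 0.03-40 uM.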

A short description of assay [16]: CCTE_Harrill_HTTr_Apoptosis_MCF7: CCTE's 6-hour Apoptosis Assessment for the High-Throughput Transcriptomics (HTTr) Platform, in MCF-7 cells cultured in DMEM + 10% fetal bovine serum, Harrill Lab (AID 2284011). Summed up:
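High-content imaging of CellEvent Caspase 3/7 Green signal follows a six-hour exposure, with eight concentrations per chemical. MCF-7 cells grown in DMEM plus 10% fetal bovine serum; activity fitted in both directions against DMSO.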

Assay [17] addresses Nucleoli Translocation, AR (gene 367) (UniProt P10275). Put plainly: UPITT_HCI_U2OS_AR_TIF2_Nucleoli_Antagonist: University of Pittsburgh U2OS Androgen Receptor-Transcriptional Intermediary Factor 2 (AR-TIF2) Antagonism High Content Imaging Assay for Nucleoli Translocation (AID 2283997; active means hit-call score of the fitted dose curve at least 0.9, where 1 is the maximum). The method, boiled down:
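Measured quantity was AR-RFP fluorescence localized to nucleoli in engineered U2OS cells also bearing TIF2-GFP, acquired on automated high-content imagers. Primary testing used 20 uM compound; actives were confirmed in triplicate wells.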

For assay [18] the target is unchanged. Put plainly: UPITT_HCI_U2OS_AR_TIF2_Nucleoli_Agonist: University of Pittsburgh U2OS Androgen Receptor-Transcriptional Intermediary Factor 2 (AR-TIF2) Agonism High Content Imaging Assay for Nucleoli Translocation (AID 2283998; active means hit-call score of the fitted dose curve at least 0.9, where 1 is the maximum). The method, boiled down:
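Nucleolar translocation of AR-RFP, with TIF2-GFP coexpressed in human osteosarcoma U2OS, imaged by high-content fluorescence. Compounds tested singly at 20 uM final, confirmed in triplicate, then titrated 0.195–50 uM final; gain-of-signal relative to DMSO.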

Assay [19] deals with Ratio of Nucleoli Translocation and Cytoplasm, AR (gene 367) (UniProt P10275). Put plainly: UPITT_HCI_U2OS_AR_TIF2_Nucleoli_Cytoplasm_Ratio_Antagonist: University of Pittsburgh U2OS Androgen Receptor-Transcriptional Intermediary Factor 2 (AR-TIF2) Antagonism High Content Imaging Assay for Ratio of Nucleoli Translocation and Cytoplasm (AID 2283999; active means hit-call score of the fitted dose curve at least 0.9, where 1 is the maximum;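 further: antagonists lower the DHT-driven ratio of nucleolar to cytoplasmic red signal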). The method, boiled down:
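Human osteosarcoma U2OS line, AR fused to RFP, coactivator TIF2 fused to GFP. Cpds 20 uM final, 0.2% DMSO (screen); 0.195–50 uM final, 0.5% DMSO (CRC). Endpoint: nucleoli/cytoplasm red signal ratio, DHT as baseline, loss-of-signal antagonist mode.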

The target is the same in assay [20]. Put plainly: UPITT_HCI_U2OS_AR_TIF2_Nucleoli_Cytoplasm_Ratio_Agonist: University of Pittsburgh U2OS Androgen Receptor-Transcriptional Intermediary Factor 2 (AR-TIF2) Agonism High Content Imaging Assay for Ratio of Nucleoli Translocation and Cytoplasm (AID 2284000; active means hit-call score of the fitted dose curve at least 0.9, where 1 is the maximum;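 further: hits raise the red nucleolar to cytoplasm ratio above vehicle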). Summed up: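 Read-out first: nucleolar-to-cytoplasm ratio of red (AR-RFP) signal, quantified by high-content imaging in U2OS cells co-expressing TIF2-GFP. Activity is scored as signal increase over DMSO. Single-point screening used 20 uM final (0.2% DMSO).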

Where “and” joins values, the source holds several entries; their conditions need not be identical. Equal values may be shown once. Results filed as inconclusive are left out. Calls of active or inactive are those of the source. How the source made its calls, unless noted: active means hit-call score of the fitted dose curve at least 0.9, where 1 is the maximum; inactive means score below 0.9.

Ratio of Nucleoli Translocation and Cytoplasm, AR (gene 367), sequence (P10275 whole entry, looked up, the tested form may be a part): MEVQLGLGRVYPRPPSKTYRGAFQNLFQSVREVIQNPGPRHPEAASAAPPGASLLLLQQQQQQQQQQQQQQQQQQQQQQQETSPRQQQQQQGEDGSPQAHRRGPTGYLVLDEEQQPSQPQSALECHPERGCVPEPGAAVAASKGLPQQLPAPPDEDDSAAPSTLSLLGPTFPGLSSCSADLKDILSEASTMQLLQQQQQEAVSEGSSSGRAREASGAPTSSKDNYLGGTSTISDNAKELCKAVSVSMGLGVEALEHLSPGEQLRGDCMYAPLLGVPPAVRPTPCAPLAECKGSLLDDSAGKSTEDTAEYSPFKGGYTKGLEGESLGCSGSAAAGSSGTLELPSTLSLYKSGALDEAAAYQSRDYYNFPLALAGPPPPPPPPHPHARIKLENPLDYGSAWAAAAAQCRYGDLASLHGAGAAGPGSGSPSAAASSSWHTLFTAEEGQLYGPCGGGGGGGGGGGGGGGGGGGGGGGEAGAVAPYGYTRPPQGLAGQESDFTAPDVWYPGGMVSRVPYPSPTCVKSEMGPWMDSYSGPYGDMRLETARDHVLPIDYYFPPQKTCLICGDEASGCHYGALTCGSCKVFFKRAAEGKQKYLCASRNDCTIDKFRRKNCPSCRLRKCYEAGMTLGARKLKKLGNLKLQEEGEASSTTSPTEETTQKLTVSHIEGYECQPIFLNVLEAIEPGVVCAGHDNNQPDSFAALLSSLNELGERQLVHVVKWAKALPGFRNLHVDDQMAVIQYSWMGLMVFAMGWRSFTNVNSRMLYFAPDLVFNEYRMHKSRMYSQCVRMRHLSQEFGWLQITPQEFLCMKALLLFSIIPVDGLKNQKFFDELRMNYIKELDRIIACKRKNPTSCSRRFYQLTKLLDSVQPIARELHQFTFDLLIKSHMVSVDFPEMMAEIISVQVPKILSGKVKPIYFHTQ
Nucleoli Translocation, AR (gene 367), sequence (P10275 whole entry, looked up): as the sequence (P10275 whole entry, looked up, the tested form may be a part) above

For the compound `CCCOCC(=Nc1ccc(Cl)cc1C(F)(F)F)n1ccnc1`, the call in [1], in [3], in [7], in [8], in [12] and in assay [14] was inactive. The AC50 in assay [2] is 15.4 µM (active); in assay [4] it was 18.2 µM (active); in assay [5] it was 568 nM (active); in assay [6], 571 nM (active); in assay [9], 686 nM (active); in assay [10], 6.29 µM (active). Moreover, the AC50 in assay [11] is 2.02 µM (active); in [13] it was 2.71 µM (active); in [15] it was 943 nM (active).

As to `C[Si](Cn1cncn1)(c1ccc(F)cc1)c1ccc(F)cc1`, the AC50 in [1] was 13.9 µM (active); in [2], 16.2 µM (active); in assay [4], 10.3 µM (active); in assay [5], 4690 nM (active); in assay [6], 4690 nM (active); in [9] it was 4300 nM (active). In addition, the AC50 in assay [11] is 7.68 µM (active); in [13], 15.4 µM (active); in assay [14], 4.31 µM (active). Moreover, the call in assay [3], in assay [7], in assay [8], in assay [10], in assay [12] and in [15] was inactive.

Consider `CC[C@H](C)[C@H]1O[C@]2(C=C[C@@H]1C)C[C@@H]1C[C@@H](C/C=C(\C)[C@@H](O[C@H]3C[C@H](OC)[C@@H](O[C@H]4C[C@H](OC)[C@@H](NC)[C@H](C)O4)[C@H](C)O3)[C@@H](C)/C=C/C=C3\CO[C@@H]4[C@H](O)C(C)=C[C@@H](C(=O)O1)[C@]34O)O2`, for which the AC50 was 25.7 µM (active) in assay [1]; 97.8 µM (active) in [2]; 84.7 µM (active) in [3]; 86.9 µM (active) in assay [4]; 4.95 nM (active) and 26.8 nM (active) in assay [5]; 4.94 nM (active) and 26.8 nM (active) in assay [6]. Also, the AC50 in assay [7] was 50 µM (active); in assay [8], 50 µM (active); in [9], 7.43 nM (active) and 28.2 nM (active); in assay [10], 38.2 µM (active) and 1.5 µM (active); in [11] it was 26.5 nM (active) and 1.5 µM (active); in assay [12] it was 26.1 nM (active) and 2.28 µM (active). Moreover, the AC50 in assay [13] is 26.6 nM (active) and 37.8 nM (active); in assay [14], 48.5 nM (active) and 2.98 µM (active); in assay [15], 22.5 nM (active) and 1.91 µM (active). Further, in [16], the outcome was inactive.

Consider `CCCOc1nn(C(=O)NS(=O)(=O)c2ccccc2C(=O)OC)c(=O)n1C`, for which the call in assay [17], in [18], in assay [19], in [20], in assay [7] and in [16] was inactive. For the same compound, in [8], the compound was called inactive.

Turning to `CCOC(=O)COc1cc(-c2nn(C)c(OC(F)F)c2Cl)c(F)cc1Cl`, the compound was called inactive in assay [17], in assay [18], in assay [20], in [7] and in assay [16].

Consider `CC(C)=CC1C(C(=O)OCN2C(=O)C3=C(CCCC3)C2=O)C1(C)C` (configuration not stated), for which the result in [17], in assay [18], in assay [19], in [3], in assay [4] and in assay [5] was inactive. Besides, the compound was classed as inactive in assay [6], in [7], in assay [16], in assay [8], in assay [9] and in assay [10]. The compound was classed as inactive in [11], in assay [12] and in assay [15]. Moreover, the AC50 was 42.5 µM (active) in assay [1], 39.9 µM (active) in assay [2], 20 µM (active) in [13] and 26.1 µM (active) in assay [14].
